Measured values as given in publication PMC7826789 (International Journal of Molecular Sciences, 2021).

Key:
Conditions in all cases: Compound Concentration (nM):1000
MET(Y1235D) = test system: MET(Y1235D)
MET = test system: MET
MINK = test system: T1, MINK
T1 construct: gene MINK1

MKK7 = test system: T2, MKK7
T2 construct: gene MAP2K7

MKNK1 = test system: MKNK1
MLCK = test system: T3, MLCK
T3 construct: gene MYLK3

MLK1 = test system: T4, MLK1
T4 construct: gene MAP3K9

MLK2 = test system: T5, MLK2
T5 construct: gene MAP3K10

MLK3 = test system: T6, MLK3
T6 construct: gene MAP3K11

MRCKA = test system: T7, MRCKA
T7 construct: gene CDC42BPA

MRCKB = test system: T8, MRCKB
T8 construct: gene CDC42BPB

MST1R = test system: MST1R
MST1 = test system: T9, MST1
T9 construct: gene STK4

MST2 = test system: T10, MST2
T10 construct: gene STK3

MST3 = test system: T11, MST3
T11 construct: gene STK24

MST4 = test system: MST4
MTOR = test system: MTOR
MUSK = test system: MUSK
MYLK2 = test system: MYLK2
MKNK2 = test system: MKNK2
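Further: KINOMEscan scanMAX binding as percent activity remaining versus control; lower means stronger binding.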

Structure (SMILES) | Percent Control (MET(Y1235D)) | Percent Control (MET) | Percent Control (MINK) | Percent Control (MKK7) | Percent Control (MKNK1) | Percent Control (MLCK) | Percent Control (MLK1) | Percent Control (MLK2) | Percent Control (MLK3) | Percent Control (MRCKA) | Percent Control (MRCKB) | Percent Control (MST1R) | Percent Control (MST1) | Percent Control (MST2) | Percent Control (MST3) | Percent Control (MST4) | Percent Control (MTOR) | Percent Control (MUSK) | Percent Control (MYLK2) | Percent Control (MKNK2)
CN(C)c1cc2c(Nc3ccc4c(cnn4Cc4ccccc4)c3)ncnc2cn1 [GW282974X] | 100% | 94% | 100% | 95% | 74% | 98% | 89% | 95% | 100% | 100% | 84% | 100% | 100% | 83% | 90% | 83% | 100% | 95% | 98% | 
C/C(Nc1ccc(S(N)(=O)=O)cc1)=C1/C(=O)Nc2ccccc21 [GW335962X] | 100% | 72% | 2.8% | 91% | 74% | 69% | 77% | 75% | 98% | 100% | 92% | 100% | 82% | 100% | 27% | 8.4% | 96% | 100% | 100% | 100%
NS(=O)(=O)c1ccc(N/N=C2\C(=O)Nc3ccc(C(=O)NCCc4c[nH]cn4)cc32)cc1 [GW300660X] | 100% | 100% | 43% | 100% | 100% | 100% | 100% | 100% | 100% | 100% | 100% | 100% | 100% | 60% | 100% | 25% | 91% | 100% | 100% | 100%
Nc1ncnc2occ(-c3ccc(NC(=O)Nc4cc(C(F)(F)F)ccc4F)cc3)c12 [GW770249X] | 60% | 89% | 52% | 100% | 55% | 88% | 66% | 18% | 54% | 100% | 100% | 100% | 100% | 83% | 82% | 59% | 100% | 1.4% | 83% | 3.9%
CCS(=O)(=O)c1ccc(OC)c(Nc2ncc(-c3cccc(OC)c3)o2)c1 [GW580509X] | 100% | 100% | 70% | 100% | 100% | 100% | 100% | 100% | 96% | 100% | 100% | 100% | 100% | 100% | 100% | 100% | 100% | 100% | 100% | 94%
COC(=O)Nc1nc2ccc(Oc3ccc(NC(=O)Nc4cc(C(F)(F)F)ccc4F)cc3)cc2s1.Cl [GW693917A] | 6.6% | 33% | 79% | 97% | 45% | 99% | 97% | 85% | 100% | 90% | 96% | 100% | 100% | 100% | 95% | 72% | 100% | 9.7% | 47% | 31%
CC1=C(C(=O)Nc2ccc3[nH]ncc3c2)C(c2ccc(Cl)c(Cl)c2)CC(=O)N1 (stereo not drawn) [GSK299115A] | 97% | 97% | 69% | 90% | 81% | 99% | 70% | 86% | 97% | 100% | 75% | 91% | 90% | 94% | 70% | 66% | 100% | 100% | 100% | 66%
COc1ccc(COc2ccc(Cc3cnc(N)nc3N)cc2OC)cc1 [GW632580X] | 100% | 95% | 85% | 80% | 76% | 100% | 85% | 53% | 90% | 100% | 100% | 100% | 85% | 73% | 97% | 90% | 96% | 100% | 100% | 100%
Cl.O=C(Nc1ccc(Oc2ccc3[nH]c(NC(=O)c4ccccc4)nc3c2)cc1)Nc1cc(C(F)(F)F)ccc1F [GW709042A] | 59% | 64% | 93% | 100% | 64% | 100% | 100% | 47% | 73% | 85% | 90% | 100% | 73% | 100% | 100% | 69% | 82% | 19% | 91% | 26%
CCS(=O)(=O)c1ccc(OC)c(Nc2ncc(-c3cccc(F)c3)o2)c1 [GW621970X] | 100% | 100% | 72% | 100% | 70% | 100% | 100% | 95% | 100% | 100% | 100% | 100% | 100% | 100% | 100% | 93% | 100% | 100% | 98% | 100%
NS(=O)(=O)c1ccc(N/N=C2\C(=O)Nc3ccc(C(=O)NCc4ccncc4)cc32)cc1 [GW300657X] | 91% | 100% | 34% | 93% | 56% | 45% | 89% | 99% | 100% | 100% | 98% | 100% | 100% | 45% | 73% | 75% | 97% | 83% | 100% | 78%
COc1cc(C)c(N(C)C(=O)CN(C)C)cc1Nc1nc(Nc2cccc(F)c2C(N)=O)c2cc[nH]c2n1 [GSK2219385] | 99% | 65% | 86% | 97% | 75% | 78% | 55% | 100% | 100% | 100% | 94% | 100% | 100% | 85% | 93% | 100% | 100% | 84% | 100% | 98%
O=C(Nc1n[nH]c2nc(-c3ccc(O)cc3)c(Br)cc12)C1CC1 [SB-725317] | 100% | 100% | 42% | 100% | 49% | 67% | 100% | 100% | 100% | 100% | 100% | 100% | 100% | 100% | 100% | 77% | 100% | 100% | 5.9% | 90%
COc1ccc2[nH]c3c4[nH]c5ccc(OC)cc5c4c4c(c3c2c1)C(=O)NC4=O [GW296115X] | 76% | 78% | 1.7% | 88% | 92% | 16% | 2.2% | 83% | 5.6% | 76% | 89% | 93% | 100% | 82% | 76% | 85% | 100% | 83% | 82% | 54%
COc1ccc2cc(-c3c(-c4ccncc4)nc(-c4ccc(S(C)(=O)=O)cc4C)n3C)ccc2c1 [SB-633825] | 100% | 80% | 43% | 89% | 66% | 90% | 63% | 79% | 82% | 93% | 88% | 85% | 66% | 60% | 100% | 82% | 100% | 99% | 100% | 73%
COc1ccccc1-c1cc(/C=C2\C(=O)Nc3ncc(Br)cc32)cc(Br)c1O [GW442130X] | 100% | 92% | 93% | 100% | 100% | 100% | 99% | 100% | 100% | 100% | 100% | 100% | 100% | 95% | 100% | 100% | 77% | 100% | 97% | 100%
C[C@@H](Oc1cc(-n2cnc3ccc(OC4CCN(C)CC4)cc32)sc1C(N)=O)c1ccccc1Cl [GSK579289A] | 98% | 58% | 75% | 78% | 71% | 72% | 39% | 86% | 100% | 100% | 88% | 100% | 77% | 24% | 84% | 59% | 95% | 85% | 48% | 60%
Cl.O=C(O[C@H]1CN[C@H](C#Cc2cc3ncnc(Nc4ccc5c(cnn5Cc5ccccc5)c4)c3s2)C1)N1CCOCC1 [GSK200398A] | 100% | 100% | 98% | 75% | 70% | 100% | 100% | 100% | 92% | 100% | 86% | 100% | 100% | 100% | 83% | 100% | 100% | 100% | 100% | 47%
COc1cc2ncn(-c3cc(O[C@H](C)c4ccccc4Cl)c(C(N)=O)s3)c2cc1OC [GSK237701A] | 71% | 78% | 55% | 97% | 73% | 97% | 64% | 95% | 92% | 89% | 96% | 94% | 43% | 0% | 93% | 91% | 100% | 89% | 45% | 77%
NS(=O)(=O)c1ccc(N/N=C2\C(=O)Nc3ccc(Cl)cc32)cc1 [GW280670X] | 100% | 100% | 25% | 100% | 100% | 85% | 100% | 98% | 96% | 100% | 100% | 100% | 100% | 100% | 100% | 63% | 100% | 100% | 100% | 100%
